Results on 22 compounds are retold here after PubChem BioAssay AID434994 (NMMLSC, 2010).

Each structure is given as a SMILES string. Some of the results follow. A number with no mark means an inactive call. Activity calls are given as the source filed them.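 How the source made its calls: active means superoxide signal below 65% of the plate average of sample wells; inactive means the rest.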

The assay can be described thus: superoxide lowering in aged yeast cells, confirmation, cherry picked compounds (AID 434994).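 Further: cells aged with compound for 7 days at 30 degrees C before staining; 100% equals mean DHE fluorescence of all compound wells on the plate.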 The following applies: S. cerevisiae aging, superoxide DHE fluorescence; at 10 µM; active compounds read low.
Turning to `Cc1ccc(-c2nnc(Nc3ccc(C(=O)N(C)C)cc3)c3ccccc23)cc1S(N)(=O)=O`, the superoxide response (% of plate) is 107%.
Then `Cc1ccc(-c2nn(C(C)(C)C)c3ncnc(N)c23)cc1`, with 42.9% (active); and `O=C(Nc1cccc(Cl)c1Cl)c1ccccc1NC(=O)C1CC=CCC1C(=O)O` (configuration not stated), with 101%; and `CCN(CC)c1ccc(NC(=O)CN2CCN(c3ccccn3)CC2)cc1`, with 101%.
As to `Cn1c(Nc2ccccc2)cc(=O)n(C)c1=O`, the superoxide response (% of plate) was 100%.
`O=C(O)c1ccc(F)c(S(=O)(=O)Nc2ccccc2)c1`: the superoxide response (% of plate) is 101%.
The same measure for `CCN(CC)C(=O)CSc1nnc(-c2cccc(OC)c2)o1`: 113%.
Then `Cc1ccc(-c2nc(CS(=O)CC(=O)N3CCN(c4ncccn4)CC3)c(C)o2)cc1` (configuration not stated), with 92.5%.
Then `Cc1cc(C(F)F)n2nc(C(=O)Nc3ccc(S(=O)(=O)NC45CC6CC(CC(C6)C4)C5)cc3)nc2n1`, with 111%; and `O=C(Nc1ccccc1N1CCCC1)c1ccc2ccccc2c1`, with 95.3%.
Take `Cc1ccc(C23CC4CC(CC(C(=O)NCC(=O)O)(C4)C2)C3)cc1`: the superoxide response (% of plate) was 106%.
Then `CNC(=O)c1cccc2nc3ccccc3nc12`, with 79.8%; and `O=[N+]([O-])c1ccc2c(c1)Nc1nc3ccccc3nc1N2`, with 82.5%; and `Cc1cc2oc(C(=O)Nc3c(C)n(C)n(-c4ccccc4)c3=O)c(C)c2cc1Cl`, with 93.5%.
The same measure for `Cc1ccc(-c2nc(CSCC(=O)NC3CCN(Cc4ccccc4)CC3)c(C)o2)cc1`: 101%; for `COC(=O)CNC(=O)c1ccc(OC2CCN(C(=O)C3CC3)CC2)cc1`: 103%.
Then `CC(=O)C[C@@H](O)CC(=O)[C@H]1OC(=O)CCCCCCc2ccccc21`, with 103%.
In the case of `O=C(CSCc1ccccc1)Nc1ccccc1`, the superoxide response (% of plate) is 107%.
The same measure for `CN1CCN(c2cc3c(cc2F)c(=O)c(C(=O)O)cn3CCF)CC1`: 116%; for `O=C(Nc1ccc(Br)cn1)c1ccc([N+](=O)[O-])cc1Cl`: 96.2%.
The same measure for `Cc1cc(=O)n2[nH]c(-c3cccc(Cl)c3)cc2n1`: 98.1%.
The same measure for `COc1cccc(NC(=O)NCCN2CCCCC2)c1`: 101%.
